The values that follow come from the supplement of paper PMC9177965.

Values joined by “and” are separate entries in the source; they are usually repeats but may differ in a detail not shown here. Equal values may be shown once.

For this assay, the system named is HT29 RNF43 G659fs (RNF43 659mut, CRISPR-edited). Description: cell viability activity relative to DMSO (negative = inhibition); higher = more viable cells (less growth inhibition). Conditions: 5 µM; 96 h. As to the method:
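Broad Repurposing Library primary screen at a single dose of 5 uM. HT29 sg-Ctrl and HT29 RNF43 G659fs CRISPR-edited isogenic cells were seeded at 2500 cells/well in 384-well plates in duplicate and treated for 96 h. Viability was read by CellTiter-Glo and reported as % activity relative to DMSO, with MG132 as the positive control (negative = growth inhibition).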
As for `C[C@H]1CCC/C=C/[C@@H]2C[C@H](O)C[C@H]2[C@H](O)/C=C/C(=O)O1`, the cell viability activity was -99.3% and -97.5%. `O=C1/C(=C/c2ccccc2)C[C@@]2(O)C3Cc4ccc(O)c5c4[C@@]2(CCN3CC2CC2)[C@H]1O5`: the cell viability activity was -81.4%. For `COC(=O)NC(=S)Nc1ccccc1NC(=S)NC(=O)OC` the value was -31.4%; for `C[C@]12CC[C@H](O)C[C@H]1CC[C@@H]1[C@@H]2C[C@@H](O)[C@]2(C)[C@@H](C3=CC(=O)OC3)CC[C@]12O`, -78.8%; for `CO[C@H]1C[C@H](O[C@H]2CC[C@@]3(C)[C@H](CC[C@@H]4[C@@H]3CC[C@]3(C)[C@@H](C5=CC(=O)OC5)[C@@H](OC(C)=O)C[C@]43O)C2)O[C@@H](C)[C@@H]1O`, -84.3%.

Turning to `CCNC(=O)C[C@@H]1N=C(c2ccc(Cl)cc2)c2cc(OC)ccc2-n2c(C)nnc21`, the cell viability activity is -56.9%. Take `Cc1sc2c(c1C)C(c1ccc(Cl)cc1)=N[C@@H](CC(=O)Nc1ccc(O)cc1)c1nnc(C)n1-2`: the cell viability activity was -56.2%.

For `COc1cc2cc(c1Cl)N(C)C(=O)C[C@H](OC(=O)C(C)C)[C@]1(C)O[C@@H]1[C@H](C)[C@@H]1C[C@@](O)(NC(=O)O1)[C@H](OC)/C=C/C=C(\C)C2`, the cell viability activity is -66.8%. To `C/C(=C\c1csc(C)n1)[C@@H]1C[C@@H]2O[C@@H]2CCC[C@H](C)[C@H](O)[C@@H](C)C(=O)C(C)(C)[C@@H](O)CC(=O)O1` belongs -69%. For `N#Cc1cn([C@@H]2O[C@H](CO)[C@@H](O)[C@H]2O)c2ncnc(N)c12` the value was -94.2%. To `COc1cc([C@@H]2c3cc4c(cc3[C@H](O)[C@H]3COC(=O)[C@H]23)OCO4)cc(OC)c1OC` belongs -59.9%; to `CC[C@H]1CN2CCc3cc(OC)c(OC)cc3[C@@H]2C[C@@H]1C[C@H]1NCCc2cc(OC)c(OC)cc21`, -93.8% and -97.5%; to `CC(=O)O[C@H]1C[C@H](O[C@H]2[C@@H](O)C[C@H](O[C@H]3[C@@H](O)C[C@H](O[C@H]4CC[C@@]5(C)[C@H](CC[C@@H]6[C@@H]5C[C@@H](O)[C@]5(C)[C@@H](C7=CC(=O)OC7)CC[C@]65O)C4)O[C@@H]3C)O[C@@H]2C)O[C@H](C)[C@H]1O[C@@H]1O[C@H](CO)[C@@H](O)[C@H](O)[C@H]1O`, -89.7%.
